# Measurements: PubChem BioAssay (NCI)
# Several values for one entry are separate records, joined by “and”; a condition that tells them apart may be missing. Equal values may be shown once. About 83,000 compounds went through this panel and 20% of them were active in at least one assay; those are over-represented in the sample as a whole.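 Activity criterion: percent growth below 10, measured after cells in 96-well plates were exposed to a single compound concentration for 48 hours.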 Activity calls are given as the source filed them.
# Legend:
# Test in all cases: NCI-60 one-dose screen, 48 h (100 = growth as untreated, 0 = no growth, -100 = all killed)
# [1] = test system: DU-145 prostate
# [2] = test system: K-562 leukemia
# [3] = test system: MALME-3M melanoma
# [4] = test system: MDA-MB-231 breast
# [5] = test system: RXF 393 renal
# [6] = test system: SF-268 CNS
# [7] = test system: SF-295 CNS
# [8] = test system: SF-539 CNS
# [9] = test system: UACC-257 melanoma
# [10] = test system: M14 melanoma
# [11] = test system: HCT-15 colon
# [12] = test system: HT29 colon
# [13] = test system: SNB-75 CNS
# [14] = test system: SNB-19 CNS
# [15] = test system: U251 CNS
# [16] = test system: PC-3 prostate
# [17] = test system: SK-MEL-5 melanoma
# [18] = test system: UACC-62 melanoma
# [19] = test system: LOX IMVI melanoma
# [20] = test system: SK-MEL-28 melanoma
smiles,measurement,setting,value
CC(=O)Nc1ccc(O)cc1,growth,[1]; 10 µM unless noted,103% (inactive) and 113% (inactive) and 118% (inactive)
same,growth,[2]; 10 µM unless noted,107% (inactive) and 83.2% (inactive) and 106% (inactive)
same,growth,[3]; 10 µM unless noted,100% (inactive) and 1.98% (active) and 142% (inactive)
same,growth,[4]; 10 µM unless noted,101% (inactive) and 119% (inactive) and 92.4% (inactive)
same,growth,[5]; 10 µM unless noted,108% (inactive) and 129% (inactive)
same,growth,[6]; 10 µM unless noted,100% (inactive) and 106% (inactive) and 105% (inactive)
same,growth,[7]; 10 µM unless noted,89.9% (inactive) and 94.1% (inactive) and 107% (inactive)
same,growth,[8]; 10 µM unless noted,104% (inactive) and 95.4% (inactive) and 103% (inactive)
same,growth,[9]; 10 µM unless noted,98.3% (inactive) and 155% (inactive) and 107% (inactive)
same,growth,[10]; 10 µM unless noted,97.2% (inactive) and 123% (inactive) and 109% (inactive)
same,growth,[11]; 10 µM unless noted,103% (inactive) and 109% (inactive) and 105% (inactive)
same,growth,[12]; 10 µM unless noted,99.8% (inactive) and 96.8% (inactive) and 108% (inactive)
same,growth,[13]; 10 µM unless noted,99.8% (inactive) and 91.8% (inactive) and 104% (inactive)
same,growth,[14]; 10 µM unless noted,101% (inactive)
same,growth,[15]; 10 µM unless noted,102% (inactive) and 106% (inactive) and 107% (inactive)
same,growth,[16]; 10 µM unless noted,90.4% (inactive) and 136% (inactive) and 97.6% (inactive)
same,growth,[17]; 10 µM unless noted,98% (inactive) and 113% (inactive) and 112% (inactive)
same,growth,[18]; 10 µM unless noted,99.9% (inactive) and 102% (inactive) and 106% (inactive)
same,growth,[19]; 10 µM unless noted,103% (inactive) and 101% (inactive) and 106% (inactive)
same,growth,[20]; 10 µM unless noted,114% (inactive) and 66.2% (inactive) and 125% (inactive)
Nc1cc2c(cc1N)-c1ccccc1C2,growth,[1]; 10 µM unless noted,104% (inactive) and 106% (inactive)
same,growth,[2]; 10 µM unless noted,79.4% (inactive) and 87% (inactive)
same,growth,[3]; 10 µM unless noted,76.5% (inactive) and 103% (inactive)
same,growth,[4]; 10 µM unless noted,64.7% (inactive) and 97% (inactive)
same,growth,[5]; 10 µM unless noted,88.2% (inactive) and 96.4% (inactive)
same,growth,[6]; 10 µM unless noted,86.8% (inactive) and 92.6% (inactive)
same,growth,[7]; 10 µM unless noted,156% (inactive) and 98.8% (inactive)
same,growth,[8]; 10 µM unless noted,74.9% (inactive) and 92.5% (inactive)
same,growth,[9]; 10 µM unless noted,101% (inactive) and 98.1% (inactive)
same,growth,[10]; 10 µM unless noted,97.1% (inactive) and 109% (inactive)
same,growth,[11]; 10 µM unless noted,85.9% (inactive) and 94.3% (inactive)
same,growth,[12]; 10 µM unless noted,96.6% (inactive) and 105% (inactive)
same,growth,[13]; 10 µM unless noted,71.4% (inactive) and 91.6% (inactive)
same,growth,[14]; 10 µM unless noted,97.7% (inactive) and 115% (inactive)
same,growth,[15]; 10 µM unless noted,89.9% (inactive) and 89.5% (inactive)
same,growth,[16]; 10 µM unless noted,85% (inactive) and 105% (inactive)
same,growth,[17]; 10 µM unless noted,95.7% (inactive) and 97.1% (inactive)
same,growth,[18]; 10 µM unless noted,85.3% (inactive) and 109% (inactive)
same,growth,[19]; 10 µM unless noted,97.5% (inactive) and 93.3% (inactive)
same,growth,[20]; 10 µM unless noted,115% (inactive) and 116% (inactive)
CC#C[C@]1(O)CC[C@H]2[C@@H]3CCC4=CC(=O)CCC4=C3[C@@H](c3ccc4c(c3)OCO4)C[C@@]21C,growth,[1]; 10 µM,101% (inactive)
same,growth,[1]; 100 µM,-13.9% (active)
same,growth,[2]; 10 µM,83% (inactive)
same,growth,[2]; 100 µM,1.72% (active)
same,growth,[3]; 10 µM,97.8% (inactive)
same,growth,[3]; 100 µM,-29.8% (active)
same,growth,[4]; 10 µM,62.1% (inactive)
same,growth,[4]; 100 µM,-42.9% (active)
same,growth,[5]; 10 µM,69.5% (inactive)
same,growth,[5]; 100 µM,-50.7% (active)
same,growth,[6]; 10 µM,71.3% (inactive)
same,growth,[6]; 100 µM,-4.41% (active)
same,growth,[7]; 10 µM,58.5% (inactive)
same,growth,[7]; 100 µM,-41.1% (active)
same,growth,[8]; 10 µM,75% (inactive)
same,growth,[8]; 100 µM,-58.8% (active)
same,growth,[9]; 10 µM,90.1% (inactive)
same,growth,[9]; 100 µM,-38.7% (active)
same,growth,[11]; 10 µM,69.3% (inactive)
same,growth,[11]; 100 µM,-13.9% (active)
same,growth,[12]; 10 µM,102% (inactive)
same,growth,[12]; 100 µM,-19.2% (active)
same,growth,[13]; 10 µM,58.6% (inactive)
same,growth,[13]; 100 µM,-6.95% (active)
same,growth,[16]; 10 µM,67.4% (inactive)
same,growth,[16]; 100 µM,0.372% (active)
same,growth,[17]; 10 µM,83.6% (inactive)
same,growth,[17]; 100 µM,-80.3% (active)
same,growth,[18]; 10 µM,56.6% (inactive)
same,growth,[18]; 100 µM,-50.1% (active)
same,growth,[19]; 10 µM,83.7% (inactive)
same,growth,[19]; 100 µM,-89.6% (active)
same,growth,[20]; 10 µM,108% (inactive)
same,growth,[20]; 100 µM,-52.3% (active)
CCCCCCCCCCCCCCCc1ccc(Cl)c(O)c1Cl (tested in a mixture with another compound),growth,[1]; 0.25 µM,18.4% (inactive)
same,growth,[1]; 10 µM,106% (inactive)
same,growth,[2]; 0.25 µM,30.5% (inactive)
same,growth,[2]; 10 µM,92.3% (inactive)
same,growth,[3]; 0.25 µM,22.7% (inactive)
same,growth,[3]; 10 µM,100% (inactive)
same,growth,[4]; 0.25 µM,59.1% (inactive)
same,growth,[4]; 10 µM,97.9% (inactive)
same,growth,[5]; 0.25 µM,60.3% (inactive)
same,growth,[5]; 10 µM,106% (inactive)
same,growth,[6]; 0.25 µM,31.4% (inactive)
same,growth,[6]; 10 µM,94.9% (inactive)
same,growth,[7]; 0.25 µM,29.1% (inactive)
same,growth,[7]; 10 µM,109% (inactive)
same,growth,[8]; 0.25 µM,15.9% (inactive)
same,growth,[8]; 10 µM,103% (inactive)
same,growth,[9]; 0.25 µM,52.1% (inactive)
same,growth,[9]; 10 µM,80.7% (inactive)
same,growth,[10]; 0.25 µM,41% (inactive)
same,growth,[10]; 10 µM,92.2% (inactive)
same,growth,[11]; 0.25 µM,76.6% (inactive)
same,growth,[11]; 10 µM,109% (inactive)
same,growth,[13]; 0.25 µM,36.6% (inactive)
same,growth,[13]; 10 µM,94.2% (inactive)
same,growth,[14]; 0.25 µM,10.8% (inactive)
same,growth,[14]; 10 µM,111% (inactive)
same,growth,[15]; 0.25 µM,13% (inactive)
same,growth,[15]; 10 µM,92.9% (inactive)
same,growth,[16]; 0.25 µM,59.5% (inactive)
same,growth,[16]; 10 µM,90.4% (inactive)
same,growth,[17]; 10 µM unless noted,87.7% (inactive)
same,growth,[18]; 10 µM unless noted,22.8% [0.25 µM] (inactive)
same,growth,[19]; 0.25 µM,19.4% (inactive)
same,growth,[19]; 10 µM,99.2% (inactive)
same,growth,[20]; 0.25 µM,51.3% (inactive)
same,growth,[20]; 10 µM,109% (inactive)
O=C(Nc1ccc(Cl)cc1)c1cc2ccccc2cc1O,growth,[1]; 10 µM unless noted,29.6% (inactive) and 10% (inactive)
same,growth,[2]; 10 µM unless noted,14.1% (inactive) and 7.46% (active)
same,growth,[3]; 10 µM unless noted,29.4% (inactive) and 17% (inactive)
same,growth,[4]; 10 µM unless noted,52.7% (inactive) and 41.7% (inactive)
same,growth,[5]; 10 µM unless noted,53.6% (inactive) and -17% (active)
same,growth,[6]; 10 µM unless noted,53.6% (inactive) and 24.9% (inactive)
same,growth,[7]; 10 µM unless noted,10.2% (inactive) and 3.7% (active)
same,growth,[8]; 10 µM unless noted,22.7% (inactive) and 12.5% (inactive)
same,growth,[9]; 10 µM unless noted,20.7% (inactive)
same,growth,[10]; 10 µM unless noted,55% (inactive) and 7.47% (active)
same,growth,[11]; 10 µM unless noted,12.8% (inactive) and 15.8% (inactive)
same,growth,[12]; 10 µM unless noted,94.7% (inactive) and 8.61% (active)
same,growth,[13]; 10 µM unless noted,52.6% (inactive) and 53.1% (inactive)
same,growth,[14]; 10 µM unless noted,37.7% (inactive) and 29.6% (inactive)
same,growth,[15]; 10 µM unless noted,21.2% (inactive) and -8.1% (active)
same,growth,[16]; 10 µM unless noted,11.5% (inactive) and -13.1% (active)
same,growth,[17]; 10 µM unless noted,14% (inactive) and 0.898% (active)
same,growth,[18]; 10 µM unless noted,28.3% (inactive) and 35.1% (inactive)
same,growth,[19]; 10 µM unless noted,37.3% (inactive) and 12% (inactive)
same,growth,[20]; 10 µM unless noted,43.8% (inactive) and 45.1% (inactive)
CCN(CC)CCCC(C)N(Cc1ccccc1)CC(O)c1ccc(Cl)cc1 (stereo not given),growth,[1]; 10 µM unless noted,109% (inactive) and 106% (inactive)
same,growth,[2]; 10 µM unless noted,100% (inactive) and 106% (inactive)
same,growth,[3]; 10 µM unless noted,103% (inactive)
same,growth,[4]; 10 µM unless noted,114% (inactive) and 105% (inactive)
same,growth,[5]; 10 µM unless noted,101% (inactive) and 106% (inactive)
same,growth,[6]; 10 µM unless noted,102% (inactive) and 100% (inactive)
same,growth,[7]; 10 µM unless noted,103% (inactive) and 96% (inactive)
same,growth,[8]; 10 µM unless noted,111% (inactive) and 95.9% (inactive)
same,growth,[9]; 10 µM unless noted,102% (inactive) and 105% (inactive)
same,growth,[10]; 10 µM unless noted,109% (inactive) and 104% (inactive)
same,growth,[11]; 10 µM unless noted,101% (inactive) and 97.9% (inactive)
same,growth,[12]; 10 µM unless noted,108% (inactive) and 92.5% (inactive)
same,growth,[13]; 10 µM unless noted,109% (inactive) and 90.6% (inactive)
same,growth,[14]; 10 µM unless noted,109% (inactive) and 107% (inactive)
same,growth,[15]; 10 µM unless noted,105% (inactive) and 102% (inactive)
same,growth,[16]; 10 µM unless noted,87.7% (inactive) and 93.2% (inactive)
same,growth,[17]; 10 µM unless noted,100% (inactive) and 105% (inactive)
same,growth,[18]; 10 µM unless noted,95.8% (inactive) and 106% (inactive)
same,growth,[19]; 10 µM unless noted,99.7% (inactive) and 97.5% (inactive)
same,growth,[20]; 10 µM unless noted,109% (inactive) and 106% (inactive)
Cc1c(Cl)cccc1NCN1C(=O)c2ccccc2C1=O,growth,[1]; 10 µM unless noted,115% (inactive)
same,growth,[2]; 10 µM unless noted,109% (inactive)
same,growth,[3]; 10 µM unless noted,104% (inactive)
same,growth,[4]; 10 µM unless noted,121% (inactive)
same,growth,[5]; 10 µM unless noted,107% (inactive)
same,growth,[6]; 10 µM unless noted,107% (inactive)
same,growth,[7]; 10 µM unless noted,102% (inactive)
same,growth,[8]; 10 µM unless noted,102% (inactive)
same,growth,[9]; 10 µM unless noted,100% (inactive)
same,growth,[10]; 10 µM unless noted,110% (inactive)
same,growth,[11]; 10 µM unless noted,98.4% (inactive)
same,growth,[12]; 10 µM unless noted,104% (inactive)
same,growth,[13]; 10 µM unless noted,94.4% (inactive)
same,growth,[14]; 10 µM unless noted,110% (inactive)
same,growth,[15]; 10 µM unless noted,95.5% (inactive)
same,growth,[16]; 10 µM unless noted,101% (inactive)
same,growth,[17]; 10 µM unless noted,99.5% (inactive)
same,growth,[18]; 10 µM unless noted,114% (inactive)
same,growth,[19]; 10 µM unless noted,97% (inactive)
same,growth,[20]; 10 µM unless noted,112% (inactive)
